# Bioassay records: PubChem, National Center for Advancing Translational Sciences (NCATS)
# Sampled rows, rich in hits. Any-hit rate of the full collection: about 6.5%.
# MARV entry inh = inhibitors of Marburg virus binding or cell entry. Marburg virus pseudotyped entry inhibition, cell reporter. Potency, µM (highest dose often 37.8 µM), inactives show at the top dose activity change, negative = inhibition, most hits filed as inhibitors. actives 1.8% (n = 300,000). AID 540276; calls by dose curve; tested in HEK293 cells; note: potency is the fitted concentration of half-maximal effect
# Lassa entry inh = Lassa virus entry inhibition | Lassa virus pseudotype entry inhibition, cell reporter | Potency, µM (highest dose often 37.9 µM), inactives show top-dose activity change, negative = inhibition, usual class: inhibitors | actives 1.2% (n = 300,000); calls by dose curve; tested in HEK293 cells; note: potency is the fitted concentration of half-maximal effect; nearly all actives have a fitted effect of over 50% in size
# VACV Venus inh = vaccinia inhibition (Venus reporter); Vaccinia virus Venus reporter expression, fluorescence; Potency, µM (series often up to 36.5 µM), for inactives: at the highest dose activity change, negative = inhibition, usual class: inhibitors; actives 0.46% (n = 330,000); AID 720580; calls by dose curve; tested in A549 cells; note: potency is the fitted concentration of half-maximal effect; nearly all actives have a fitted effect of over 30% in size
# HCMV inh = blocks human cytomegalovirus replication; HFF cells, HCMV-luciferase reporter, 72 h; stronger effect = lower value; activity change, negative = inhibition, % at 57.5 µM; actives 4.5% (n = 410,000); in the data active = activity change below about -60%; inconclusive = no clear call, values can overlap the other calls; inactive = above about -39%
#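 Screen run at 2 compound doses on HFFs infected with reporter HCMV, MOI 1 PFU/cell. Luciferase activity from cell lysates at 72 h post infection gave inhibition relative to buffer-only and Salinomycin wells.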
# FMDV antiviral = foot and mouth disease virus antiviral activity; FMDV antiviral cell-based qHTS; Potency, µM (highest dose often 57.9 µM), for inactives: at the highest dose activity change, negative = inhibition, hits mostly inhibitors; actives 1.2% (n = 410,000); calls by dose curve; tested in HEK293T cells; note: read-out not given here; potency is the fitted concentration of half-maximal effect; nearly all actives have a fitted effect of over 45% in size
# VACV mCherry inh = vaccinia inhibition (mCherry reporter); Vaccinia virus mCherry reporter infection, fluorescence; Potency, µM (titrated, usually from 36.5 µM), for inactives: at the highest dose activity change, negative = inhibition, most hits filed as inhibitors; actives 0.63% (n = 310,000); calls by dose curve; tested in A549 cells; note: potency is the fitted concentration of half-maximal effect; nearly all actives have a fitted effect of over 35% in size
# * = called active by the depositor; i = inactive; ? = inconclusive; . = no result shown; [ ] = another dose, or the depositor's remark. % is set by controls: 0 for no effect and ±100 for the full control effect.
SMILES,MARV entry inh,Lassa entry inh,VACV Venus inh,HCMV inh,FMDV antiviral,VACV mCherry inh
Cc1cccc(CC(=O)N2CC(=O)Nc3ccc(Br)cc3C2c2ccc(F)cc2)c1 (centres undefined),-19.5%[46.1 µM],?,-22.6%,?,-24.7%,-15.1%
CCn1c(=O)c(=O)[nH]c2cc(C(=O)NC3CCCc4ccccc43)ccc21 (centres undefined),20.6µM*,?,.,28.3,23.7%,.
CCCC[C@@H](C(=O)O)[C@H](C)CC(=O)Nc1cccc(C(=O)O)c1,9.5%,.,.,.,.,.
O=C1/C(=C/c2cccnc2)SC(=S)N1C1CCS(=O)(=O)C1 (centres undefined),?,?,1.7%,?,14.1µM*,-10.2%
CO[C@@]12[C@@H]3N[C@@H]3CN1C1=C(C(=O)C(N)=C(C)C1=O)[C@@H]2COC(N)=O,?,?,2.51µM*,-96.6*,-4.3%,5.62µM*
COc1cccc(Cl)c1NC(=O)N1CCN(c2cc(C)nc3ccccc23)CC1,?,?,?,-80.1*,?,-24.4%
O=C(C[C@H]1C(=O)N(c2ccccc2)C[C@@H]1Cc1ccccc1)Nc1ccc(Br)cc1,.,.,-26.4%,23.1,0.0%,i
CC(C)=CCN1C(=O)C2(CC(C)=C[C@@H](C)O2)c2c(Br)cccc21 (some centres undefined),11.3%[14.2 µM],.,.,.,.,.
CCN(c1ncnc2c1cnn2-c1cccc(Cl)c1)C1CCCCC1,.,?,-0.4%,?,-23.9%,-8.4%
CN1CCN(c2ccc(NC(=O)c3ccco3)cc2Cl)CC1,.,.,.,115.1,20.9%,.
Cc1ccc(N2CCN(C(=O)c3c(C)oc4ncnc(N5CCOCC5)c34)CC2)c(C)c1,.,-0.1%[46.1 µM],-17.7%,-30.5,-14.8%,-3.2%
CCOC(=O)c1c(CN(C)C)n(-c2ccccc2)c2cc(Br)c(OC)cc12,10µM*,?,?,-30.1,-19.3%,-0.5%
CCCCCOC(=O)C1=C(C)Nc2ncnn2C1c1cccs1 (centres undefined),?,20.6µM*,?,-13.5,?,?
COC(=O)c1cc(CNC(=O)c2ccccc2F)cc(NC(=O)c2ccccc2OC)c1,.,.,8.8%,.,?,-6.6%
Nc1ccc(C(=O)OCC2=NC3C=c4ccccc4=CC3=N2)cc1 (centres undefined),1.64µM*,.,.,.,.,.
COc1cc2c(cc1NC(=O)c1cccc([N+](=O)[O-])c1C)oc1ccccc12,-28.2%,-5.7%,.,-8.0,20.0%,.
O=C1NCCN2CCC[C@H]12,19.2%,.,.,.,.,.
C(=N\Nc1nc(-c2ccccc2)cs1)/c1ccncc1,-19.2%[46.1 µM],?,2.1%,16.0,35.7%,-53.3%
Cn1nccc1C(=O)NCc1ccc2c(c1)CCN2C(=O)c1ccc(Cl)cc1,.,?,-12.6%,-15.4,1.4%,-12.3%
Cc1cc(C)c(-c2csc(NC(=O)/C=C/c3cccs3)n2)c(C)c1,?,?,?,-100.1*,?,?
O=C(CSc1c2c(nc3cc(Cl)ccc13)CCCC2)NCc1ccccc1Cl,?,?,-19.6%,-79.7*,?,-17.2%
Cc1nc(N2CCCCC2)sc1C(=O)c1ccc(SCCO)c([N+](=O)[O-])c1,?,?,-22.9%,?,31.6µM*,?
OC(c1cc(-c2ccc(Cl)cc2)nc2ccccc12)C1CCCCN1 (centres undefined),.,.,14.1µM*,4.1,?,?
COc1ccccc1-c1cc2c(c(OC)c1)OCCN(CCC(C)c1ccc(C)o1)C2 (centres undefined),.,.,3.3%,.,-11.0%,i
CC(=O)c1c(C)[nH]c(C(=O)Nc2nc(-c3ccc(Cl)cc3)cs2)c1C,?,?,-8.3%,?,?,-8.4%
SMILES,MARV entry inh,Lassa entry inh,VACV Venus inh,HCMV inh,FMDV antiviral,VACV mCherry inh
NC(=O)c1ccc(N2CCN(S(=O)(=O)c3cccs3)CC2)c([N+](=O)[O-])c1,.,.,.,-83.9*,20µM*,.
CC(=O)c1c(C)[nH]c(C(=O)Nc2nc(-c3ccc(-c4ccccc4)cc3)cs2)c1C,?,?,-18.2%,-39.0,11.2µM*,i
CCC1Cc2[nH]c(=S)[nH]c(=O)c2C(c2ccc(F)cc2)O1 (centres undefined),.,.,-5.1%,0.8,-9.0%,6.8%
Cc1cccnc1CN1CCN(C(=O)c2cc(COc3ccc4ncccc4c3)on2)CC1,?,?,-26.0%,-82.9*,12.6µM*,?
COc1ccc(-c2cc(C(=O)Oc3ccc(Cl)cc3)c3ccccc3n2)cc1,.,-4.7%[46.1 µM],-6.3%,10.3,-6.4%,-11.6%
COc1ccccc1/C=C/CN1CCCC(CCC(=O)NCc2ccccc2F)C1 (centres undefined),6.31µM*,?,-12.9%,2.3,-12.6%,-13.2%
COCOc1cc(O)c2c(=O)c(OCOC)c(-c3ccc(OCOC)c(OCOC)c3)oc2c1,.,.,-9.9%,-70.5*,-24.4%,-4.3%
COCC(=O)N1CCC2(CC1)CN(C(=O)Nc1cccc(C#N)c1)C2,.,.,.,.,-3.6%,.
Cn1nc(-c2ccccc2)nc2c(=O)n(C)c(=O)nc1-2,.,.,1µM*,.,.,1µM*
O=C(COC(=O)/C=C/C(=O)OCC(=O)NC12CC3CC(CC(C3)C1)C2)NC12CC3CC(CC(C3)C1)C2,8.91µM*,-20.9%,3.3%,-10.1,?,-6.0%
O=C(CCc1ccc(F)c(F)c1)NC1CCCN(Cc2ccc(Cl)cc2)C1 (centres undefined),11.2µM*,-20.4%[46.1 µM],-8.3%,-8.1,-18.1%,-3.3%
CCN(CC)c1c([N+](=O)[O-])c(=O)n(C)c2ccccc12,?,14.9%,-22.1%,-32.3,?,i
Cc1ccc(C(=O)N/C(=C\c2cccc([N+](=O)[O-])c2)C(=O)NC(Cc2ccccc2)C(=O)O)cc1 (centres undefined),-14.1%,3.9%,-15.0%,13.8,-6.1%,i
O=C(Nc1ccc(N2CCN(C(=O)c3ccccc3)CC2)c(Cl)c1)c1ccc(Br)o1,?,20.6µM*,.,-67.5*,-26.9%,.
COc1ccc(CCC(=O)NC2CCCN(Cc3ccc(Cl)cc3)C2)cc1OC (centres undefined),.,.,.,-28.8,-13.3%,.
Cc1cccc(C)c1-n1nnnc1C(c1ccnc2ccccc12)N(Cc1ccccc1)Cc1ccccc1 (centres undefined),.,.,-10.6%,-72.0*,-9.9%,-21.8%
O=C(NCc1ccncc1)[C@@H]1CCCN1C(=O)[C@@H]1CCCN1C(=O)c1cccc2ccccc12,.,.,9.1%,-6.1,-22.7%,i
CO[C@H]1[C@H](NC(=O)C(C)C)c2ccccc2C12CCN(Cc1c(C)nn(C)c1Cl)CC2,.,.,1.9%,.,8.7%,-8.4%
C=CCc1cc(Cl)ccc1OCCOCCNC(C)CC (centres undefined),11.2µM*,?,3.8%,-11.0,-25.6%,-6.0%
